Sampled rows, rich in hits. Any-hit rate of the full collection: about 11%.
3T3 cytotox: NIH 3T3 cell cytotoxicity; NIH 3T3 viability, CellTiter-Glo ATP luminescence, 48-72 h; Potency, µM (highest dose often 96.7 µM), usual class: inhibitors; 94,000 tested, 4.3% active; AID 1345082; active = well fitted curve in the direction sought with a large enough effect; inconclusive = small, poorly fitted or top-dose-only effect, or another doubt; inactive = no such curve, though single readings can be large; an effect the other way counts as inactive or inconclusive; note: nearly all actives have a fitted effect of over 55% in size
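NIH 3T3 cells at 400 cells/well received 23 nL of compound by pintool and were incubated 48 or 72 h at 37 °C. Viability was read as ATP-coupled CellTiter-Glo luminescence.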
FLuc inh: blocks purified firefly luciferase enzyme activity; P08659; purified P. pyralis luciferase, luminescence, biochemical; Potency, µM (series often up to 115 µM), hits mostly inhibitors; 76,000 tested, 2.5% active; AID 1347043; active = well fitted curve in the direction sought with a large enough effect; inconclusive = small, poorly fitted or top-dose-only effect, or another doubt; inactive = no such curve, though single readings can be large; an effect the other way counts as inactive or inconclusive; note: nearly all actives have a fitted effect of over 65% in size
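FLuc 10nM, D-luciferin 10uM, ATP 10uM, Mg acetate 10mM, Tris acetate pH 7.5, Tween/BSA; cpd qHTS; enzyme added last; CCD luminescence.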
HEK cytotox: cytotoxic compounds in HEK 293 cells; 94,000 tested, 6.6% active; HEK 293 viability, ATP luminescence (CellTiter-Glo), 48-72 h; Potency, µM (series often up to 115 µM), most hits filed as inhibitors; AID 1345083; active = well fitted curve in the direction sought with a large enough effect; inconclusive = small, poorly fitted or top-dose-only effect, or another doubt; inactive = no such curve, though single readings can be large; an effect the other way counts as inactive or inconclusive; note: nearly all actives have a fitted effect of over 60% in size
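Pintool-delivered compounds were incubated with HEK 293 cells (250 cells/well) at 37 degree Celsius for 48 or 72 hr. ATP-dependent luminescence (CellTiter-Glo) then reported remaining viable cells.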
hNpr1 antagonist: human Npr1 receptor antagonism. P16066. HEK293 hNpr1 GloSensor cGMP, ANP-stimulated luminescence. Potency, µM (doses to about 46.3 µM), actives largely listed as inhibitors. 76,000 tested, 1.6% active; note: nearly all actives have a fitted effect of over 60% in size
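HEK293 cells stably expressing human Npr1 and cGMP GloSensor pGS-40F, loaded 2 h with 2% GloSensor reagent, given compound 30 min at room temperature. Luminescence read before and 20 min after 0.1 nM hNppA.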
NPR1 antag cnf: hNpr1 antagonism, confirmation assay. 1,400 tested, 76% active. HEK293 hNpr1 cGMP GloSensor luminescence, ANP-stimulated. AID 1347044. Potency, µM (highest dose often 57.6 µM), hits mostly inhibitors. shares compounds with hNpr1 antagonist; note: nearly all actives have a fitted effect of over 70% in size
Npr2 selectivity: selectivity test of Npr1 antagonists against human Npr2 | shares compounds with hNpr1 antagonist | HEK293 hNpr2 GloSensor cGMP luminescence, CNP-stimulated | Potency, µM (titrated, usually from 57.6 µM), actives largely listed as inhibitors | 1,400 tested, 67% active | AID 1347046; note: nearly all actives have a fitted effect of over 70% in size
Target sequence (P20594 whole entry, looked up): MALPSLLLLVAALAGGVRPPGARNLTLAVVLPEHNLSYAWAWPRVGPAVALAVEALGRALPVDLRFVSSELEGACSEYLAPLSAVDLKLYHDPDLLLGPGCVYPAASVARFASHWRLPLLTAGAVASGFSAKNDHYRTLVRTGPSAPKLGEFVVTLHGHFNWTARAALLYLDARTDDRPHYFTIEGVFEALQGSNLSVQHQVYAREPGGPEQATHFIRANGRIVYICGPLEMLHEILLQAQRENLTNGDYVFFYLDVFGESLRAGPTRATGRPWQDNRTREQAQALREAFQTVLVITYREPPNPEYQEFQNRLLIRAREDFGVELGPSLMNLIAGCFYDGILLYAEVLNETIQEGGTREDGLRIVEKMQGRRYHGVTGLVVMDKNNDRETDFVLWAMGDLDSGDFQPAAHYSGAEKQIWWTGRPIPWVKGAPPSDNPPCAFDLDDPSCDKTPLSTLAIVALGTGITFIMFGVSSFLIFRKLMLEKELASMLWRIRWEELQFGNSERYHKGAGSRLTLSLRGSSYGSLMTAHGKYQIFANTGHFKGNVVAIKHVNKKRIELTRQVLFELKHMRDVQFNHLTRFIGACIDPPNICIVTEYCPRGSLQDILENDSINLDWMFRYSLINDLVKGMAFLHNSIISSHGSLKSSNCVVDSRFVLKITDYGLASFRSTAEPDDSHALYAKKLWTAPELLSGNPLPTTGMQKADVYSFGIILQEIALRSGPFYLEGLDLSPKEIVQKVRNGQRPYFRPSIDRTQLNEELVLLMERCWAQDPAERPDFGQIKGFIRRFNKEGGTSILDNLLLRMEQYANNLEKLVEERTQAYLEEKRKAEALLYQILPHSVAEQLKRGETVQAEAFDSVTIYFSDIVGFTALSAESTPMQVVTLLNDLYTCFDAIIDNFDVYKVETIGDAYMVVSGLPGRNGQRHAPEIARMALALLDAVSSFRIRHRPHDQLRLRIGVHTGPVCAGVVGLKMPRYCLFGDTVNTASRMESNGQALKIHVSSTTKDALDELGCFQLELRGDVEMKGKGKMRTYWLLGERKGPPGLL
FLuc counter: counter-screen for Npr1 antagonists: firefly luciferase inhibitors | 1,400 tested, 0.7% active | purified FLuc enzyme, luminescence, Km substrate | Potency, µM (highest dose often 57.6 µM), hits mostly inhibitors | shares compounds with hNpr1 antagonist; active = well fitted curve in the direction sought with a large enough effect; inconclusive = small, poorly fitted or top-dose-only effect, or another doubt; inactive = no such curve, though single readings can be large; an effect the other way counts as inactive or inconclusive
GloSensor ctrl: control cell line activity, Npr1 antagonist counter-screen | shares compounds with hNpr1 antagonist | HEK293 GloSensor cGMP, SNP-stimulated, luminescence | Potency, µM (titrated, usually from 57.6 µM), usual class: inhibitors | 1,400 tested, 69% active | AID 1347051; note: nearly all actives have a fitted effect of over 70% in size
Each line names hits and unclear results; the compound was inactive in the other large screens (follow-up assays come after a bar, where shown). Unless noted, calls come from the whole dose curve.

CN(C)[C@@H]1CN(C(=O)CC2CCCCC2)CC[C@@H]1CO	none (no result: FLuc inh, hNpr1 antagonist)
CCc1cnc(N2CCC(Oc3cnc4c(ccn4CCN[S+](C)(=O)[O-])c3)CC2)nc1	3T3 cytotox inconclusive, HEK cytotox inconclusive, hNpr1 antagonist 6.3µM | NPR1 antag cnf 6.9µM | Npr2 selectivity 9.7µM | FLuc counter inactive | GloSensor ctrl 6.9µM
O=C(Cc1ccc(Cl)cc1)N1CCCN(c2cc(-c3ccccc3)[nH]n2)CC1	3T3 cytotox inconclusive, HEK cytotox inconclusive
COc1ccccc1-c1cccc(C(=O)N2CCN(C(=O)c3ccccc3)CC2)c1	HEK cytotox inconclusive (no result: FLuc inh, hNpr1 antagonist)
CC(=O)N1CCCN(c2ccc3nnc(C4CC4)n3n2)CC1	none (no result: FLuc inh, hNpr1 antagonist)
CCOc1ccc(-c2cc3c(=O)n(CCNC(=O)Cc4cccs4)ccn3n2)cc1	FLuc inh inconclusive, HEK cytotox inconclusive
c1cncc(CN2CCC[C@H]2c2nc(-c3ccnc(N4CCCC4)c3)no2)c1	3T3 cytotox inconclusive, HEK cytotox inconclusive
O=C(NCCc1c[nH]c2ccccc12)c1c(OCC2CC2)cc(=O)n2c1CCOCC2	HEK cytotox inconclusive
CN(C)CC1(O)CCC2(CCN(C(=O)c3ccsc3)CC2)CC1	none
O=C(Cc1ccc(Br)cc1)N1CCCN(c2cc(-c3ccc(F)cc3)[nH]n2)CC1	3T3 cytotox inconclusive, HEK cytotox inconclusive, hNpr1 antagonist inconclusive | NPR1 antag cnf inconclusive | Npr2 selectivity inconclusive | FLuc counter inactive | GloSensor ctrl 27µM
COCCn1c(C)cnc1CC1CCN(C(=O)c2c[nH]c3ccccc23)CC1	none
CC1(C(=O)N2C[C@@H](Oc3ccccc3)C[C@H]2C(=O)NC2CC2)CCCCC1	none
COc1cc(NC(=O)Cn2c(N(C)Cc3ccccc3)nc(C)cc2=O)cc(OC)c1OC	3T3 cytotox inconclusive, HEK cytotox inconclusive, hNpr1 antagonist 7.1µM | NPR1 antag cnf 11µM | Npr2 selectivity 14µM | FLuc counter inactive | GloSensor ctrl 11µM
CCC(=O)N1CCc2sc(C(=O)N3CCN(c4cccc(Cl)c4)CC3)cc2C1	3T3 cytotox inconclusive, HEK cytotox inconclusive, hNpr1 antagonist 10µM | NPR1 antag cnf 19µM | Npr2 selectivity 19µM | FLuc counter inactive | GloSensor ctrl 17µM
COc1ccc(CNC(=O)C[C@@H]2CCNC[C@@H]2Cc2cc(C(C)(C)C)on2)cc1	HEK cytotox inconclusive
O=C(NC1CCC1)C1CCCN1C(=O)c1cccc(-c2cccnc2)c1 (stereo not given)	none (no result: FLuc inh, hNpr1 antagonist)
O=C(NCCNC(=O)c1ccc(-c2cncnc2)cc1)c1ccccc1	none (no result: FLuc inh, hNpr1 antagonist)
O=C(NC1CCCCCC1)c1nc2cccnc2n(C2CC2)c1=O	none (no result: FLuc inh, hNpr1 antagonist)
CC1(c2noc(C3CCOCC3)n2)CCN(Cc2ccc(Cl)cc2F)CC1	HEK cytotox inconclusive, hNpr1 antagonist 13µM | NPR1 antag cnf 24µM | Npr2 selectivity 24µM | FLuc counter inactive | GloSensor ctrl 22µM
O=C(Nc1ccon1)[C@@H]1C[C@@H](c2ccc(F)cc2)N(Cc2ccccc2)C1	3T3 cytotox inconclusive, HEK cytotox 32µM, hNpr1 antagonist 16µM | NPR1 antag cnf 31µM | Npr2 selectivity 20µM | FLuc counter inactive | GloSensor ctrl 18µM
COc1cccc(CNC(=O)c2ccc3nnc(-c4ccc([S+](C)(=O)[O-])cc4)n3c2)c1	none (no result: FLuc inh, hNpr1 antagonist)
COc1ccc(C2Cn3nnc(C(=O)N4CCN(C(=O)Cc5cccc(F)c5)CC4)c3CO2)cc1 (stereo not given)	HEK cytotox inconclusive, hNpr1 antagonist inconclusive | NPR1 antag cnf 21.7µM | Npr2 selectivity 24.3µM | FLuc counter inactive | GloSensor ctrl 19.3µM
O=C(c1ccc(Cl)cc1Cl)N1CCN(c2cc(-c3cccs3)[nH]n2)CC1	3T3 cytotox 8.9µM, HEK cytotox 45µM, hNpr1 antagonist 10µM | NPR1 antag cnf 24µM | Npr2 selectivity 19µM | FLuc counter inactive | GloSensor ctrl 22µM
O=C1CCN(Cc2ccncc2)CCCC(c2nc(-c3cccnc3)no2)CCN1 (stereo not given)	none
O=C(c1ccc(Cl)cc1Cl)N1CCN(c2cc(-c3ccccc3)[nH]n2)CC1	3T3 cytotox 32µM, HEK cytotox 20µM, hNpr1 antagonist 10µM | NPR1 antag cnf 14µM | Npr2 selectivity 19µM | FLuc counter inactive | GloSensor ctrl 14µM
CCOc1ccc(CN(Cc2cccc(Oc3ncccn3)c2)C2CC2)cc1	3T3 cytotox inconclusive, HEK cytotox inconclusive
Cc1ccc(C(=O)NC2CCN(c3nc4ncccc4o3)C2)cc1 (stereo not given)	none (no result: FLuc inh, hNpr1 antagonist)
CCc1noc(CC2CCOC3(CCN(S(=O)(=O)c4ccc(C(C)C)cc4)CC3)C2)n1 (stereo not given)	3T3 cytotox inconclusive, HEK cytotox inconclusive, hNpr1 antagonist 10µM | NPR1 antag cnf 17.2µM | Npr2 selectivity 19.3µM | FLuc counter inactive | GloSensor ctrl 12.2µM
CN(C)c1ccc(C(=O)N2CCN(c3cc(-c4ccc(Cl)cc4)[nH]n3)CC2)cc1	3T3 cytotox inconclusive, HEK cytotox inconclusive, hNpr1 antagonist 13µM | NPR1 antag cnf 22µM | Npr2 selectivity 22µM | FLuc counter inactive | GloSensor ctrl 22µM
O=C(c1ccc(Cl)cc1)N1CCC(n2cc(-c3nc(-c4ccccc4)no3)nn2)CC1	3T3 cytotox inconclusive, HEK cytotox inconclusive, hNpr1 antagonist 16µM | NPR1 antag cnf 22µM | Npr2 selectivity 22µM | FLuc counter inactive | GloSensor ctrl 22µM
CCCCNC(=O)CC(c1cccc(OC)c1OC)c1c[nH]c2ccccc12 (stereo not given)	3T3 cytotox inconclusive, HEK cytotox inconclusive
O=C(Cc1c[nH]c2ncc(-c3ccccc3C(F)(F)F)cc12)NCc1cccnc1	3T3 cytotox inconclusive, HEK cytotox inconclusive, hNpr1 antagonist 7.94µM | NPR1 antag cnf 15.7µM | Npr2 selectivity 19.8µM | FLuc counter inactive | GloSensor ctrl 15.7µM
O=C(NC1CCCCC1)c1ccc2nnc(C3CC3)n2c1	none (no result: FLuc inh, hNpr1 antagonist)
Cc1cccc(C(=O)N2CCC(Cc3nc(-c4cnccn4)no3)CC2)c1	none
CC1(C)[C@H](Cc2cc(COC(=O)c3cccs3)on2)C[C@@H]1NC(=O)c1cccs1	3T3 cytotox inconclusive, HEK cytotox inconclusive, hNpr1 antagonist 25µM | NPR1 antag cnf 35µM | Npr2 selectivity 35µM | FLuc counter inactive | GloSensor ctrl 40µM
